Experimental findings from PubChem BioAssay are described below.

Active and inactive are the calls of the source.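 The calls were made as follows, unless noted: active = visually confirmed hit in the image check and inhibition above 20%; inconclusive = visually confirmed hit but inhibition not above 20%; inactive = no visual hit in the image check.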

The nature of assay [1]: inhibitors of TNFa-induced NFkB p65 translocation, primary screen, imaging, HUVEC, MLSMR starter and 10KST1 sets (AID 438;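 active = inhibition above 20% together with a positive visual image hit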;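 also: compound added about 3h40 before a 20 min TNFalpha stimulation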;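 as to inhibition: signal is the nuclear over cytoplasmic p65 intensity ratio per well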). The settings on record: HUVEC TNFa-induced p65 nuclear translocation; cell count: measured here: nuclei count (cytotoxicity indicator), at 2.08 µM; inhibition: at 2 µM, stronger effect = higher value, 0% TNFa-plus-vehicle, 100% no-TNFa wells.
A short description of assay [2]: reduction of polyQ htt aggregates in cells – imaging, exon1htt(103Q)mCFP cells, high-content imaging, primary screen (AID 483;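 active = visual image review flags a hit and inhibition of aggregation exceeds 20%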;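 also: compound exposure lasted 3 days before fixation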;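 as to nuclei count: percent of the per-plate median nuclei count of sample wells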). The settings on record: exon1htt(103Q)mCFP cell line, aggregate imaging, at 2 µM; inhibition of aggregation: stronger effect = higher value; nuclei count: measured here: cell count, toxicity.
Assay [3] is described as follows: endothelial E-selectin expression blockers – imaging, HUVEC, immunofluorescence, MLSMR starter and 10KST1 sets, primary screen (AID 487).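 As to inhibition: signal is fraction of cell area covered by stained E-selectin grains.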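 As to nuclei count: 100% = median nuclei count of all wells on the same plate.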 The settings on record: HUVEC TNFalpha-induced E-selectin immunofluorescence imaging, at 2 µM; inhibition: stronger effect = higher value; nuclei count: measured here: cell number, toxicity.
For assay [4], the target named is Voltage-gated potassium channel subunit beta-2 (Rattus norvegicus) (UniProt P62483). Description: inhibitors of rat Kvbeta2 reductase activity – biochemical, NADPH fluorescence, primary screen (AID 622;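 active = fluorescence slope higher than the sample average by over 3 SD, cut at about -0.22 in these data, passing the limit was not always enough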;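 also: slope of raw intensity against log time taken from 70 to 1610 s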). The settings on record: recombinant KvBeta, 4-cyanobenzaldehyde reduction, at 10 µM, stronger effect = higher value.
The target is the same in assay [5]. Description: enhancers of rat Kvbeta2 NADPH turnover – biochemical, NADPH fluorescence, primary screen (AID 623;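 active = NADPH fluorescence slope more negative than the mean of all samples by about 3 SD, 99.7% confidence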;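 also: fluorescence intensity change per second fitted from 20 to 320 s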). The settings on record: Recombinant KvBeta, NADPH fluorescence decrease slope, 10 min; at 10 µM; stronger effect = lower value.
In assay [6] the target is Alpha-2C adrenergic receptor (Homo sapiens) (UniProt P18825). Description: compounds altering alpha2C-coupled GIRK flux – cell-based, HEK293 alpha2C/GIRK1/2, thallium flux, primary screen (AID 624;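 active = fluorescence slope after compound addition differing from the mean of all screened samples at 99.7% confidence, in either direction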;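 also: slope of fluorescence ratio to pre-addition baseline per second over 15 to 24 s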). The settings on record: thallium flux BTC fluorescence, at 10 µM, actives lie on both sides.
Assay [7] can be described thus: blockers of RIG-like receptor reporter activation – cell-based, Sendai virus stimulus, luciferase, 10K MLSCN set, TLR/RLR signaling modifier project, primary screen (AID 602276;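 active = inhibition at or above 50% at 10 µM; inactive = inhibition below 50%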;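 also: firefly luciferase from ISG56 promoter only with Renilla not read in this screen; 0% = Sendai virus plus DMSO and 100% = medium plus DMSO without virus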). The settings on record: HEK293 RL24 IRF3 luciferase reporter, at 10 µM, stronger effect = higher value.
A short description of assay [8]: TLR3 IRF3 reporter activation blockers – cell-based, poly I:C stimulus, luciferase, 10K MLSCN set, primary screen (AID 602277;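 active = inhibition of the reporter signal at or above 50%; inactive = inhibition below 50%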). Particulars: HEK293-TLR3 RL24 IRF3 luciferase reporter, at 10 µM, stronger effect = higher value.

Sequence of Alpha-2C adrenergic receptor (Homo sapiens) (P18825 whole entry, looked up): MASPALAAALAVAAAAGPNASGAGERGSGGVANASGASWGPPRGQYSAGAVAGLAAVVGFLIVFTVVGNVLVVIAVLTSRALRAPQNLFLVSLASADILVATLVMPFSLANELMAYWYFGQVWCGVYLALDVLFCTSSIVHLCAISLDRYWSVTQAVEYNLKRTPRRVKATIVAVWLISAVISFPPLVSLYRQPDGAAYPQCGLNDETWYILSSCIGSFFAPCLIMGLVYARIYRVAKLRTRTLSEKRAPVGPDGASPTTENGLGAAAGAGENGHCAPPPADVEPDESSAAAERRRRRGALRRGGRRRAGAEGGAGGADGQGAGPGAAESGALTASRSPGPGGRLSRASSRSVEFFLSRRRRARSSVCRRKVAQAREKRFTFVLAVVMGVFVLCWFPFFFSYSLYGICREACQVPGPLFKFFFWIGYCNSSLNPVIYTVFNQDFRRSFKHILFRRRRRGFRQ
Sequence of Voltage-gated potassium channel subunit beta-2 (Rattus norvegicus) (P62483 whole entry, looked up): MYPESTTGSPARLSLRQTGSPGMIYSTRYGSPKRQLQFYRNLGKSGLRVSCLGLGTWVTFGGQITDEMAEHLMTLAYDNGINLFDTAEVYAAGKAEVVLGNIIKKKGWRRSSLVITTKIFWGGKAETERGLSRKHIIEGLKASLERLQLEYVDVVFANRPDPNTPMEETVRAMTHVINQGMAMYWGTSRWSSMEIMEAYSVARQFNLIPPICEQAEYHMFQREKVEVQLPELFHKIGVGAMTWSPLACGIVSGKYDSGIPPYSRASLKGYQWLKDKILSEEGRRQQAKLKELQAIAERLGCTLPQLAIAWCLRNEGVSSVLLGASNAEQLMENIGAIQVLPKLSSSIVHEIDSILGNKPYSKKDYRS

Consider `CCOc1ccc(C2CC(c3cccc(C)c3)n3ncnc3N2)cc1` (centres undefined), for which the cell count in assay [1] was found to be 666. Further, the inhibition in assay [1] is 0.3% (inactive); in assay [3] it was -13.6% (inactive); in assay [7] it was -8.73% (inactive); in assay [8] it was 10.7% (inactive). For the same compound, the inhibition of aggregation in assay [2] is -18.7% (inactive). For the same compound, the results for the nuclei count in assay [2] and in assay [3] were 90.6% and 109%, respectively. In addition, in assay [4], the fluorescence slope is -0.622 (inactive). Besides, the NADPH fluorescence slope in assay [5] was 1.7e-06 (inactive). For the same compound, in assay [6], the slope was 0.0075 (inactive).

As for `O=C(O)Cn1nc2ccccc2n1`, the cell count in assay [1] amounted to 396. Also, the inhibition in assay [1] was 5% (inactive); in assay [3] it was -55.1% (inactive); in assay [7], 14.6% (inactive); in assay [8], 11.8% (inactive). For the same compound, in assay [2], the inhibition of aggregation was 10.5% (inactive). Also, the nuclei count in assay [2] amounted to 100%; in assay [3], 98.8%. The fluorescence slope in assay [4] is -0.4 (inactive). The NADPH fluorescence slope in assay [5] is 1.5e-05 (inactive). Further, the slope in assay [6] was 0.00551 (inactive).

Consider `c1ccc2c(c1)nc(NC1CCCCC1)c1nncn12`, for which the cell count in assay [1] was 446. Also, the inhibition in assay [1] is -0.5% (inactive); in assay [3] it was -47.5% (inactive); in assay [7], 0.474% (inactive); in assay [8], 32.3% (inactive). Further, in assay [2], the inhibition of aggregation is 11.8% (inactive). In addition, the nuclei count in assay [2] came out at 55.9%; in assay [3], 113%. The fluorescence slope in assay [4] was -0.595 (inactive). In assay [5], the NADPH fluorescence slope is -1.7e-05 (inactive). Moreover, the slope in assay [6] is 0.0061 (inactive).

With `Cc1ccc(C)c(/C(O)=C2\C(=O)C(=O)N(CCCN3CCOCC3)C2c2cccnc2)c1` (centres undefined), the cell count in assay [1] came out at 529. Moreover, the inhibition is 5.5% (inactive) in assay [1], -280% (inactive) in assay [3], 9.67% (inactive) in assay [7] and 21.1% (inactive) in assay [8]. Moreover, the inhibition of aggregation in assay [2] was -1.6% (inactive). Besides, the nuclei count amounted to 109% in assay [2] and 127% in assay [3]. Besides, in assay [4], the fluorescence slope is -0.339 (inactive). Besides, in assay [5], the NADPH fluorescence slope was -2.4e-06 (inactive). In addition, the slope in assay [6] is 0.00619 (inactive).

As for `Clc1ss/c(=N\c2ccccn2)c1Cl`, the cell count in assay [1] amounted to 623. Further, the inhibition in assay [1] was -6.5% (inactive); in assay [3] it was -39.9% (inactive); in assay [7] it was -8.89% (inactive); in assay [8], -24% (inactive). Moreover, the inhibition of aggregation in assay [2] was -1.1% (inactive). Besides, the nuclei count was 112% in assay [2] and 124% in assay [3]. In addition, the fluorescence slope in assay [4] is -0.483 (inactive). For the same compound, the NADPH fluorescence slope in assay [5] was -0.000216 (inactive). Also, the slope in assay [6] is 0.0043 (inactive).

For `COC(=O)c1ccccc1NC(=O)C1CCN(S(=O)(=O)c2cc(C)ccc2OC)CC1`, in assay [1], the cell count turned out to be 607. Further, the inhibition was 3.6% (inactive) in assay [1], -76.8% (inactive) in assay [3], 18.9% (inactive) in assay [7] and 28.7% (inactive) in assay [8]. In addition, the inhibition of aggregation in assay [2] was -20.2% (inactive). Also, the nuclei count in assay [2] was 111%; in assay [3], 123%. Also, in assay [4], the fluorescence slope was -0.454 (inactive). The NADPH fluorescence slope in assay [5] was -2.4e-07 (inactive). Further, the slope in assay [6] is 0.00507 (inactive).

Regarding `c1ccc2c(c1)Cc1cc(CN3CCOCC3)ccc1-2`, the cell count in assay [1] stood at 343. Also, the inhibition in assay [1] is -8% (inactive); in assay [3] it was -77.5% (inactive); in assay [7], -50.9% (inactive); in assay [8], -105% (inactive). Moreover, the inhibition of aggregation in assay [2] was -2.2% (inactive). Further, the nuclei count in assay [2] came out at 110%; in assay [3], 128%. Further, the fluorescence slope in assay [4] was -0.415 (inactive). In addition, the NADPH fluorescence slope in assay [5] is -8.5e-05 (inactive). For the same compound, in assay [6], the slope was 0.00531 (inactive).

With `CC(C)=CCCC(C)N(C=O)C(C)CCC=C(C)C` (centres undefined), in assay [1], the cell count stood at 470. The inhibition in assay [1] is 8.1% (inactive); in assay [3], -144% (inactive); in assay [7], 10.3% (inactive); in assay [8] it was -8.14% (inactive). The inhibition of aggregation in assay [2] was 4.3% (inactive). Further, the figures for the nuclei count in assay [2] and in assay [3] were 98.2% and 126%, respectively. Besides, the fluorescence slope in assay [4] was -0.598 (inactive). In assay [5], the NADPH fluorescence slope was -1.6e-06 (inactive). Moreover, the slope in assay [6] is 0.00568 (inactive).

In the case of `CCN(CC)S(=O)(=O)c1ccc2oc(C(=O)N3CCOCC3)c(C)c2c1`, the cell count in assay [1] was found to be 638. Moreover, the inhibition in assay [1] was -12% (inactive); in assay [3] it was -96.2% (inactive); in assay [7], -1.83% (inactive); in assay [8] it was 2.02% (inactive). Further, the inhibition of aggregation in assay [2] is 5.2% (inactive). For the same compound, the nuclei count in assay [2] is 107%; in assay [3], 92.5%. In addition, the fluorescence slope in assay [4] is -0.543 (inactive). The NADPH fluorescence slope in assay [5] was -2.8e-06 (inactive). Also, the slope in assay [6] was 0.00418 (inactive).

Regarding `COC(=O)c1ccc(CSc2nnc(-c3ccncc3)o2)o1`, in assay [1], the cell count came to 612. The inhibition in assay [1] was -2.2% (inactive); in assay [3], -31.9% (inactive); in assay [7] it was 12% (inactive); in assay [8], 13.9% (inactive). Moreover, the inhibition of aggregation in assay [2] was -8% (inactive). In addition, the figures for the nuclei count in assay [2] and in assay [3] were 139% and 114%, respectively. In assay [4], the fluorescence slope was -0.596 (inactive). In assay [5], the NADPH fluorescence slope is -3.4e-05 (inactive). In addition, the slope in assay [6] was 0.00373 (inactive).

Regarding `Cc1ccc(-n2c3c(cc(C(=O)NC4CCSC4=O)c2=O)C(=O)CC(C)(C)C3)cc1` (centres undefined), in assay [1], the cell count is 294. The inhibition in assay [1] is 7.2% (inactive); in assay [3], -48.3% (inactive); in assay [7] it was -0.246% (inactive); in assay [8], 38.6% (inactive). Besides, in assay [2], the inhibition of aggregation is 7% (inactive). The nuclei count in assay [2] is 100%; in assay [3], 97.9%. Moreover, the fluorescence slope in assay [4] was -0.458 (inactive). Further, in assay [5], the NADPH fluorescence slope is -8.6e-06 (inactive). The slope in assay [6] was 0.00353 (inactive).

Turning to `CCOC(=O)CN1C(=O)C(=O)c2cccc(C)c21`, in assay [1], the cell count came out at 651. Further, the inhibition was -4.4% (inactive) in assay [1], -62.9% (inactive) in assay [3], 15.4% (inactive) in assay [7] and 34.9% (inactive) in assay [8]. In addition, the inhibition of aggregation in assay [2] is -8.1% (inactive). Also, the nuclei count in assay [2] and in assay [3] was 119% in each case. For the same compound, the fluorescence slope in assay [4] is -0.601 (inactive). In addition, the NADPH fluorescence slope in assay [5] was -4.5e-05 (inactive). For the same compound, in assay [6], the slope is 0.00699 (inactive).

Regarding `COc1ccc(S(=O)(=O)N2CCN(CC(=O)Nc3ccc(C)c(F)c3)CC2)cc1`, in assay [1], the cell count turned out to be 339. Besides, the inhibition in assay [1] is -8.1% (inactive); in assay [3] it was -4.2% (inactive); in assay [7] it was 18.5% (inactive); in assay [8] it was 23.8% (inactive). For the same compound, in assay [2], the inhibition of aggregation was -0.4% (inactive). Also, the figures for the nuclei count in assay [2] and in assay [3] were 115% and 80.5%, respectively. The fluorescence slope in assay [4] was -0.518 (inactive). The NADPH fluorescence slope in assay [5] is 1.2e-05 (inactive). Moreover, the slope in assay [6] is 0.00517 (inactive).

`Cc1ccc2cc(CN(Cc3ccc(F)cc3)Cc3nnnn3C3CCCC3)c(=O)[nH]c2c1`: the cell count in assay [1] was 702. The inhibition in assay [1] is -10.8% (inactive); in assay [3], -40.7% (inactive); in assay [7], 10.6% (inactive); in assay [8], 13.8% (inactive). In assay [2], the inhibition of aggregation was -13.3% (inactive). Also, the nuclei count in assay [2] stood at 103%; in assay [3], 98.8%. The fluorescence slope in assay [4] was -0.311 (inactive). Also, the NADPH fluorescence slope in assay [5] was -4.1e-05 (inactive). In addition, the slope in assay [6] was 0.00514 (inactive).
